Measurements: PubChem BioAssay (NCATS)
Inconclusive results are not listed. Values without a mark were called inactive. Calls come from the whole dose curve; as a rule, active = well fitted inhibition curve with a large enough effect; inconclusive = small, poorly fitted or top-dose-only effect; inactive = flat fitted curve, though single readings scatter.

Tested on: HEK293
Test: Cytotoxic Profiling of Annotated Libraries Using Quantitative High-Throughput Screening (AID 1296008); note: nearly all actives have a fitted effect of over 60% in size
Settings: Five cell lines viability, CellTiter-Glo ATP luminescence, 48-72 h; max response: active compounds read low
Outline: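 Cells exposed to compounds for 48 or 72 hr at 37 degrees Celsius. Viability read as ATP-coupled luminescence with CellTiter-Glo after 10 min at room temperature.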
% is set by controls: 0 for no effect and ±100 for the full control effect.

SMILES | max response
CC(=O)O[C@@H]1[C@H](O[C@@H]2O[C@H](CO)[C@@H](O)[C@H](O)[C@H]2O)[C@@H](O[C@@H]2O[C@@H](C)[C@H](O)[C@@H](O[C@@H]3O[C@H](CO)[C@@H](O)[C@H](O)[C@H]3O)[C@H]2O)[C@H](OC(=O)[C@]23CCC(C)(C)C[C@H]2C2=CCC4[C@@]5(C)C[C@H](O)[C@H](O[C@@H]6O[C@H](C(=O)O)[C@@H](O)[C@H](O)[C@H]6O)[C@@](C)(C(=O)O)C5CC[C@@]4(C)[C@]2(C)CC3)O[C@@H]1C (some centres not stated) | -5.4%
CC(=O)OCC1OC(O[C@H]2CC[C@@]3(C)C(CC[C@]4(C)C3CC=C3[C@@H]5CC(C)(C)CC[C@]5(C(=O)O)CC[C@]34C)[C@]2(C)CO)C(O)C(O)C1OC1OC(C)C(O)C(OC2OCC(O)C(O)C2O)C1O (some centres not stated) | -5.43%
CC1=C[C@@H]2[C@H]3[C@@H]4O[C@@](C)(CC[C@H]4O)[C@H]3CC(=O)[C@]23C(=O)N[C@@H](CC(C)C)[C@@H]3[C@@H]1C | 4.29%
COc1cccc(CN(C(=O)CC(C)(C)C)C2CC(C(=O)N3CCNCC3)N(Cc3ccc4c(c3)OCO4)C2)c1 (configuration not stated) | -17.6%
C/C=C/C=C/C(O)=C1/C(=O)[C@]2(C)C3/C(=C(O)/C=C/C=C/C)C(=O)C4(C)C1[C@]1(C)O[C@@]4(O)[C@@]3(C)O[C@@]12O | 2.27%
OC[C@H]1O[C@@H](OCCc2ccccc2)[C@H](O)[C@@H](O)[C@@H]1O | 3.92%
CCC(C)C(N)C(=O)NCCN1CCOCC1 (configuration not stated) | 2.51%
